# PubChem BioAssay (Tox21)
# Inconclusive results are not listed. Entries that show only a call come without a potency. A number with no mark means an inactive call. The source made the active and inactive calls. Unless noted, calls come from the whole dose curve; as a rule, active = well fitted cell-killing curve with a large enough effect in the repeat runs; inconclusive = weak or mixed curves, or effect the other way; inactive = no such curve, though single readings can be large or run the other way.
# Molecular target: Bile acid receptor (Homo sapiens) (UniProt Q96RI1)
# Test: qHTS assay to identify small molecule antagonists of the farnesoid-X-receptor (FXR) signaling pathway (AID 743217; active = well fitted inhibition curve with a large enough effect in the signal ratio in the repeat runs, not every such curve was filed as active; the % refers to the signal ratio)
# Details: HEK293T FXR-UAS-bla, beta-lactamase ratio, CDCA-stimulated, 16 h; series mostly up to 62.6 µM
# Outline: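 Antagonist mode: chenodeoxycholic acid at 50 uM final stimulates a UAS-driven beta-lactamase reporter in HEK 293T FXR-bla cells during 16 h, 37C compound exposure. Read-out is FRET substrate fluorescence after 2 h at room temperature.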
# Sequence of Bile acid receptor (Homo sapiens) (Q96RI1 whole entry, looked up): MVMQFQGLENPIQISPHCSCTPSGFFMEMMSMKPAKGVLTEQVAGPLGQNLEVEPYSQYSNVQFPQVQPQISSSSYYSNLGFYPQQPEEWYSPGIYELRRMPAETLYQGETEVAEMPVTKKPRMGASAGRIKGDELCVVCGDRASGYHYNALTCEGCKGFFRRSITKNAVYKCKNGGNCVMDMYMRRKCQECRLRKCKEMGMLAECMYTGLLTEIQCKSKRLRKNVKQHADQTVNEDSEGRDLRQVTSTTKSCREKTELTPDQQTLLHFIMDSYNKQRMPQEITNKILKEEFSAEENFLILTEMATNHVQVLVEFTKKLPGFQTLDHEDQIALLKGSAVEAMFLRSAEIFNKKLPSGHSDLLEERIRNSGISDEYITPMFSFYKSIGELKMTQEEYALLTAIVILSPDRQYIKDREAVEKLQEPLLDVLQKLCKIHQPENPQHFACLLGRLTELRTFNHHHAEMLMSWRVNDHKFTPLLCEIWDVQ
row,SMILES,outcome
1,CC(C)=CCCC(C)CCOC=O (stereo unspecified),inactive
2,CN1[C@@H]2CC[C@H]1CC(OC(=O)c1c[nH]c3ccccc13)C2 (stereo partly specified),inactive
3,O=[N+]([O-])c1nccn1CO[C@@H](CO)[C@H](O)CO,inactive
4,OCc1ccccc1O,inactive
5,NC(=O)Cc1cccc(C(=O)c2ccccc2)c1N,inactive
6,CC1=C2[C@H](/C=C(\C)C(=O)O)CC[C@@H](C)[C@H]2CC1,inactive
7,Cn1cnc2c(F)c(Nc3ccc(Br)cc3Cl)c(C(=O)NOCCO)cc21,inactive
8,CN1CCN(C2=Nc3cc(F)ccc3Cc3ccccc32)CC1,inactive

# Test system: not listed separately
# Test: qHTS assay to identify small molecule agonists of the farnesoid-X-receptor (FXR) signaling pathway - cell viability counter screen (AID 743218); note: nearly all actives have a fitted effect of over 45% in size; note: potency is the fitted concentration of half-maximal effect
# Details: FXR-bla HEK293T viability, CellTiter-Glo luminescence, 16 h; series mostly up to 62.6 µM
# Outline: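 Viability counter screen in the same wells: CellTiter-Glo luminescence, 30 min room-temperature incubation, measured after the beta-lactamase read. Cells were GeneBLAzer FXR-UAS-bla HEK 293T, compound-treated 16 h at 37C.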
SMILES,Potency,"viability change, negative = cytotoxic"
NNS(=O)(=O)c1ccc(Oc2ccc(S(=O)(=O)NN)cc2)cc1,inactive,–
CC1=C(CC(=O)O)c2cc(F)ccc2/C1=C\c1ccc(S(C)(=O)=O)cc1,inactive,–
CN(C)C(=O)NC1(c2ccccc2)CCN(CCC[C@]2(c3ccc(Cl)c(Cl)c3)CCCN(C(=O)c3ccccc3)C2)CC1,11.7 µM (active),–
CC(C)=CCCC(C)CCOC=O (stereo unspecified),inactive,–
OCC(CBr)(CBr)CBr,inactive,–
NC(Cc1ccc(F)cc1)C(=O)O (stereo unspecified),–,4.49% [at 5.95 µM]
O=c1oc2c(O)c(O)cc3c(=O)oc4c(O)c(O)cc1c4c23,inactive,–
O=C1CCCc2ccccc21,inactive,–
CCOc1ccccc1N,inactive,–
O=c1[nH]c(=O)n([C@H]2C[C@H](O)[C@@H](CO)O2)cc1C(F)(F)F,inactive,–
CN1CCC[C@@H]1Cc1c[nH]c2ccc(CCS(=O)(=O)c3ccccc3)cc12,inactive,–
Nc1ccc(Oc2ccc(N)c(N)c2)cc1,inactive,–
O=[N+]([O-])c1nccn1CO[C@@H](CO)[C@H](O)CO,inactive,–
CNCCC(Oc1ccccc1OC)c1ccccc1 (stereo unspecified),inactive,–
OCc1ccccc1O,inactive,–
CCCOCCC,inactive,–
NC(=O)Cc1cccc(C(=O)c2ccccc2)c1N,inactive,–
Cc1cc(S(=O)(=O)O)c(N)cc1Cl,inactive,–

SMILES,Potency,"viability change, negative = cytotoxic"
OC[C@H]1O[C@@H](O[C@H]2[C@H](O)[C@@H](O)[C@H](O)O[C@@H]2CO)[C@H](O)[C@@H](O)[C@H]1O,inactive,–
CN(CCCN1c2ccccc2CCc2ccccc21)CC(=O)c1ccc(Cl)cc1,inactive,–
CC1=C2[C@H](/C=C(\C)C(=O)O)CC[C@@H](C)[C@H]2CC1,inactive,–
CCCCC(=O)O[C@]1(C(=O)CO)[C@H](C)C[C@H]2[C@@H]3CCC4=CC(=O)C=C[C@]4(C)[C@@]3(F)[C@@H](O)C[C@@]21C,inactive,–
CCCCCCCCCCCCOCCOS(=O)(=O)O,inactive,–
CC1(O)CSC(C)(O)CS1 (stereo unspecified),inactive,–
COC(=O)c1ccc2cc(C(=O)OC)ccc2c1,inactive,–
CCCCNC(=S)NCCCC,inactive,–
COC(=O)N[C@H](C(=O)N[C@@H](Cc1ccccc1)[C@@H](O)CN(Cc1ccc(-c2ccccn2)cc1)NC(=O)[C@@H](NC(=O)OC)C(C)(C)C)C(C)(C)C,inactive,–
Cn1cnc2c(F)c(Nc3ccc(Br)cc3Cl)c(C(=O)NOCCO)cc21,inactive,–
O=C(Cl)c1cccc([N+](=O)[O-])c1,inactive,–
CC(C)Nc1nc(N)nc(Cl)n1,inactive,–
O=C(O[C@@H](C(=O)O)[C@@H](OC(=O)c1ccccc1)C(=O)O)c1ccccc1,inactive,–
CC[C@H]1CC[C@H](NCc2cc3c(cc2OC)[C@H]2C[C@H]2C(=O)N3C)[C@H](c2ccccc2)N1,inactive,–
NC1=NCC2c3ccccc3Cc3ccccc3N12 (stereo unspecified),inactive,–
CC1=NN(c2cc(Cl)c(S(=O)(=O)O)cc2Cl)C(=O)C1N=Nc1ccc(S(=O)(=O)O)cc1 (stereo unspecified),inactive,–
CCOC(=O)COc1ccc2c(c1)CC(NCC(O)c1cccc(Cl)c1)CC2 (stereo unspecified),inactive,–
CN1CCN(C2=Nc3cc(F)ccc3Cc3ccccc32)CC1,inactive,–

# Molecular target: Bile acid receptor (Homo sapiens) (UniProt Q96RI1)
# Test: qHTS assay to identify small molecule agonists of the farnesoid-X-receptor (FXR) signaling pathway (AID 743220; active = well fitted activation curve with a large enough effect in the signal ratio in the repeat runs, not every such curve was filed as active; the % refers to the signal ratio)
# Details: HEK293T FXR-UAS-bla, beta-lactamase FRET ratio, 16 h; series mostly up to 62.6 µM
# Outline: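 FXR-UAS-bla HEK 293T cells carrying a UAS-driven beta-lactamase reporter were plated for 5 h at 37C/5% CO2, then exposed to DMSO-dissolved Tox21 10K compounds for 16 h at 37C. A LiveBLAzer B/G FRET substrate was loaded for 2 h at room temperature before fluorescence reading.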
row,SMILES,outcome
1,NNS(=O)(=O)c1ccc(Oc2ccc(S(=O)(=O)NN)cc2)cc1,inactive
2,CC(C)=CCCC(C)CCOC=O (stereo unspecified),inactive
3,O=c1oc2c(O)c(O)cc3c(=O)oc4c(O)c(O)cc1c4c23,inactive
4,O=c1[nH]c(=O)n([C@H]2C[C@H](O)[C@@H](CO)O2)cc1C(F)(F)F,inactive
5,CN1[C@@H]2CC[C@H]1CC(OC(=O)c1c[nH]c3ccccc13)C2 (stereo partly specified),inactive
6,Nc1ccc(Oc2ccc(N)c(N)c2)cc1,inactive
7,O=[N+]([O-])c1nccn1CO[C@@H](CO)[C@H](O)CO,inactive
8,CNCCC(Oc1ccccc1OC)c1ccccc1 (stereo unspecified),inactive
9,NC(=O)Cc1cccc(C(=O)c2ccccc2)c1N,inactive
10,OC[C@H]1O[C@@H](O[C@H]2[C@H](O)[C@@H](O)[C@H](O)O[C@@H]2CO)[C@H](O)[C@@H](O)[C@H]1O,inactive
11,CN(CCCN1c2ccccc2CCc2ccccc21)CC(=O)c1ccc(Cl)cc1,inactive
12,CC1=C2[C@H](/C=C(\C)C(=O)O)CC[C@@H](C)[C@H]2CC1,inactive
13,CC1(O)CSC(C)(O)CS1 (stereo unspecified),inactive
14,Cn1cnc2c(F)c(Nc3ccc(Br)cc3Cl)c(C(=O)NOCCO)cc21,inactive
15,O=C(Cl)c1cccc([N+](=O)[O-])c1,inactive
16,CCC(=O)c1ccc2c(c1)N(CCCN(C)C)c1ccccc1S2,inactive
17,CN1CCN(C2=Nc3cc(F)ccc3Cc3ccccc32)CC1,inactive
